Source: PubChem
Pf growth 96h – Primary qHTS for delayed death inhibitors of the malarial parasite plastid, 96 hour incubation | P. falciparum luciferase reporter growth, 96 h | Potency, µM (series often up to 28.7 µM), without a hit: at the highest dose activity change, negative = inhibition, hits mostly inhibitors | 320,000 tested, 6.9% active; also: potency is read from the fitted curve at half-maximal effect; % is scaled to controls: 0 for no effect and ±100 for the full control effect
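Plates of compound plus infected erythrocytes (2% hematocrit, 0.05% parasitemia final) incubate 96 hours, 37 C, 5% CO2. Detection reagent added; reduced luminescence from the parasites' luciferase reporter flags inhibition.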
Shiga inhibitor – A qHTS for Small Molecule Inhibitors of Shiga Toxin. Vero cells, Shiga toxin protein synthesis inhibition reporter. 290,000 tested, 9.2% active. AID 2315, 2010. inhibition, % at 38.7 µM; in the data active = inhibition mostly above about 28%, no sharp cut-off; inactive = mostly below about 43%; also: 0% is about no effect
Pf growth 48h – Primary qHTS for delayed death inhibitors of the malarial parasite plastid, 48 hour incubation; P. falciparum luciferase growth in erythrocytes, 48 h; Potency, µM (top dose mostly 28.7 µM), without a hit: top-dose activity change, negative = inhibition, usual class: inhibitors; 310,000 tested, 5.9% active; AID 504832, 2011; also: potency is read from the fitted curve at half-maximal effect; % is scaled to controls: 0 for no effect and ±100 for the full control effect
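Compounds are pin-transferred into medium, infected erythrocytes (2% hematocrit, 0.1% parasitemia final) are added, and plates sit one parasite generation at 37 C in 5% CO2. Detection reagent is then added and luminescence measured.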
Cycloheximide cs – Cycloheximide Counterscreen for Small Molecule Inhibitors of Shiga Toxin; max response, %; cell reporter, cycloheximide protein synthesis inhibition counterscreen; AID 2314, 2010; 300,000 tested, 12% active; in the data active = max response mostly above about 13%, no sharp cut-off; inactive = mostly below about 14%; also: read at 38.3 µM for the half of the compounds with a filed dose; 0% is about no effect
NS1 function inh – qHTS Assay for Inhibitors of Influenza NS1 Protein Function; Potency, µM (series often up to 46.1 µM), inactives show top-dose activity, positive = more growth; 270,000 tested, 0.4% active; calls by dose curve; also: potency is read from the fitted curve at half-maximal effect; actives are rising curves; nearly all actives have a fitted effect of over 50% in size
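Read-out: OD600 growth recovery of NS1-expressing budding yeast. Cells grown overnight at 30C in -URA glucose medium, washed, resuspended and diluted 1:100 in 2% galactose assay medium, pH 6.0. Same strain lacking NS1 served as positive control.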
An asterisk follows results filed as active; i = inactive; ? = inconclusive; · = no result shown; + = active, no number; [ ] = dose if it differs, or a comment. Rows were chosen to be rich in hits. Some 21% of all compounds tested hit in one or more screens of this group. Unless noted, calls follow the shape of the dose curve; as a rule, active = well fitted inhibition curve with a large enough effect; inconclusive = small, poorly fitted or top-dose-only effect, or another doubt; inactive = no such curve, though single readings can be large or run the other way.

SMILES	Pf growth 96h	Shiga inhibitor	Pf growth 48h	Cycloheximide cs	NS1 function inh
Cc1ccc(NC(=O)c2ccccc2NC(=O)c2cccs2)cc1	-17%	14	5%	2	-9%
Cc1ccc(-c2nnc3cccc(Cl)n23)cc1	?	-8	10%	1	·
CCC(Cc1c(I)cc(I)c(N)c1I)C(=O)O (stereo not given)	10%	·	-1%	·	·
Cc1cc(-c2nnc(SCC(=O)Nc3nccs3)o2)no1	14%	43*	?	20*	?
C=CCNC(=S)NN=C1CCCCCCC1	-93%[5.75 µM]	38	8.3µM*	10	·
O=C(CSc1ccc2c(c1)OCCO2)Nc1ccc(Br)cn1	24%	-5	5%	9	-22%
NC(N)=NC(N)=Nc1cccc(Cl)c1	10µM*	-6	?	-4	-1%
Cc1ccc(NC(=O)c2cccc(S(=O)(=O)N(C)C3CCCCC3)c2)nc1	9.3µM*	·	5.2µM*	·	·
Cc1ccc(C(=O)NC2CCN(CC(=O)Nc3cccc([N+](=O)[O-])c3)CC2)cc1	-27%	-4	-12%	-3	-3%
COc1ccc(C(Nc2cc(C)ccn2)c2ccc3ccc(C)nc3c2O)cc1 (stereo not given)	-11%	13	?	-1	22%
CCOc1cccc(CNCCNC(=O)c2nonc2N)c1	-1%	12	-2%	1	2%
CN(C)Cc1c(O)ccc2occ(C(=O)c3ccccc3)c12	·	65*	-11%	25*	?
CC(C)(C)Cc1nnc(NS(=O)(=O)c2ccc([N+](=O)[O-])cc2)s1	-39%	4	?	7	-8%
O=C(NCCCN1CCOCC1)c1ccc(CSc2ccc(Cl)cc2)cc1	?	-7	?	-1	·
O=c1oc2c(-c3ccc([N+](=O)[O-])cc3)cc(O)cc2s1	?	6	?	15*	4%
O=C(Nc1nc2ccccc2[nH]1)c1ccc(Cl)c(S(=O)(=O)N2CCCC2)c1	-104%	71	·	33*	10%
Cc1cc(Cl)c2oc(C(=O)N3CCN(C4CCS(=O)(=O)C4)CC3)c(C)c2c1 (stereo not given)	66%	-10	13%	-1	-6%
COc1cccc(OC)c1C(=O)NNC(=O)c1cccc(COc2ccc3c(c2)CCC3)c1	i	184*	2.3µM*	65*	7%
COc1cccc(NC(=O)CN(C)C(C)C(=O)Nc2cc([N+](=O)[O-])ccc2Cl)c1 (stereo not given)	-17%	9	-16%	-2	·
CC(C)Cn1c(-c2cc(Br)ccc2F)nc2c1c(=O)[nH]c(=O)n2CC(C)C	?	-10	?	-6	13%
CC(C)Oc1cccc(C(=O)C2CCCN(C(=O)c3ccnn3C)C2)c1 (stereo not given)	-17%	17	19%	10	3%
O=C(Nc1ccc(S(=O)(=O)Nc2ncccn2)cc1)c1cccc(S(=O)(=O)N2CCCC2)c1	7%	-6	4%	4	?
COc1cc(/C=C2\Oc3cc(O)ccc3C2=O)ccc1O	?	70*	147%	51*	-1%
O=C(CN(c1ccccn1)S(=O)(=O)c1ccc(F)cc1)Nc1ccc(F)cc1F	18%	15	-2%	-3	·
CCOC(=O)c1ccc(-c2ccc(CO)o2)cc1	101%	84*	124%	34*	-37%
SMILES	Pf growth 96h	Shiga inhibitor	Pf growth 48h	Cycloheximide cs	NS1 function inh
C/C(N)=C(/C#N)C(=O)CSc1nc2cc(Cl)ccc2s1	45%	+	22%	24*	-17%
CC[n+]1cc(-c2ccccc2)nc(N2CCOCC2)n1	-15%	13	2.3µM*	8	-15%
CC(=O)Nc1cccc(C(=O)N/N=C/c2ccc(F)cc2)c1	?	83*	162%	34*	4%
O=Cc1c(Sc2ccccc2)nc2ccccn2c1=O	7.4µM*	4	·	1	-52%
COc1cccc(NC(=S)N2c3ccccc3CC2C)c1 (stereo not given)	?	31	10%	19*	4%
NC1=NC(c2cccc(Cl)c2)N(CCc2ccc(F)cc2)C(N)=N1 (stereo not given)	?	-10	-9%[0.00184 µM]	-1	3%
O=C(O)Cc1ccc(NC(=O)c2ccc(Cl)c(Cl)c2)cc1	-11%	-7	-17%	-2	1%
Cc1c(/C=N/NC(=O)c2ccc(Br)o2)cnn1C	0%	57*	74%	38*	6%
Cc1c(C(=O)NCC2COc3ccccc3O2)oc2ccc(S(=O)(=O)N3CC(C)CC(C)C3)cc12 (stereo not given)	·	9	8.3µM*	-2	11%
COc1cccc(C(=O)Nc2nc3ccccc3[nH]2)c1	-71%	29	·	27*	-6%
CCC(C)Nc1nc2c(c(=O)n(C)c(=O)n2C)n1Cc1ccc(Cl)cc1 (stereo not given)	6.6µM*	-3	?	-3	0%
Cc1cccc(N(CC(=O)NC2CCCCC2)C(=O)CCC(=O)Nc2ccccn2)c1	?	12	-3%	6	0%
O=C1CSC(c2cn(-c3ccccc3)nc2-c2cccs2)N1CC1CCCO1 (stereo not given)	8.3µM*	4	12µM*	-3	-33%
COc1cc(C(=O)Nc2ccc3c(c2)C(=O)c2ccccc2C3=O)cc(OC)c1OC	13%	12	-8%	-1	-2%
COc1cc(OC)cc(C(=O)N[C@H](C(=O)NCCc2ccc(S(N)(=O)=O)cc2)C(C)C)c1	-17%	-6	-13%	-2	2%
CCOC(=O)c1ccc2c(c1)nc(SCC(=O)N1CCOCC1)n2CC	-12%	-4	-8%	-3	-4%
CCOc1ccc(S(=O)(=O)N2CCCCC2)cc1NC(=O)CCNC(=O)c1ccco1	?	·	3.3µM*	·	·
O=C(CSc1nc2ccccc2[nH]1)Nc1ccccc1F	29%	25	·	13	1%
CSc1ccccc1OC1CCN(Cc2ccccc2)CC1	-28%	-14	-1%	-6	7%
O=C(Nc1ccccc1C(=O)NCc1cccnc1)c1ccccc1Cl	?	-5	-4%	2	7%
O=C(C1COc2ccccc2O1)N1CCc2ccccc21 (stereo not given)	34%	67*	54%	68*	-1%
Cc1ccc(NC(=O)N(C)C)cc1Cl	·	14	·	11*	·
O=Cc1ccccc1C=O	-20%	·	-9%	·	·
CCN(CC)S(=O)(=O)c1ccc(S(=O)(=O)NCc2cccs2)cc1	8.3µM*	3	22%	-1	2%
O=C1/C(=C/c2ccco2)Oc2c1ccc(O)c2CN1CCCCC1	?	-13	?	-4	14%
Cc1onc(-c2ccccc2Cl)c1C(=O)Nc1ccc(-c2cn3cccnc3n2)cc1	?	-2	10µM*	-3	?
Cc1[nH]c2ccccc2c1CCNC(=O)c1ccc2nccnc2c1	-5%	·	2%	15*	7%
CCN1C(=O)/C(=C\N2CCCCCC2)SC1=S	12µM*	23	?	15*	-18%
CC(C)(C)c1ccc2c(c1)OC(C(=O)N/N=C\c1ccc(-c3cccc(C(=O)O)c3)o1)CO2 (stereo not given)	40%	148*	26%	70*	-10%
